According to PubChem BioAssay AID1159580 (chemical genetic matrix, 2015):
About 2,000 (36%) of roughly 5,500 compounds were called active. Another 18% or so got no clear call; they are omitted. Rule as the data show it: active = normalized growth mostly below about 0.91 (no sharp cut-off); inconclusive = no clear call, values can overlap the other calls; inactive = mostly above about 0.92. This is one part of the list.

Assay: chemical genetic growth profiling, strain panel (AID 1159580);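 also: tested at 20 µM; growth read once vehicle control cultures reached saturation at 30 °C; 1 = growth at the plate median or of vehicle wells; lower values mean less growth of the strain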
Settings: growth OD
[1] = S. cerevisiae deletion strains, locus YAL013W, strain DEP1, hits give low values
[2] = S. cerevisiae deletion strains, locus YBR229C, strain ROT2, hits give low values
[3] = S. cerevisiae deletion strains, locus YDL101C, strain DUN1, hits give low values
[4] = S. cerevisiae deletion strains, locus YDR150W, strain NUM1, hits give low values
[5] = S. cerevisiae deletion strains, locus YEL061C, strain CIN8, hits give low values
[6] = S. cerevisiae deletion strains, locus YGR078C, strain PAC10, hits give low values
[7] = S. cerevisiae deletion strains, locus YHR030C, strain SLT2, hits give low values
[8] = S. cerevisiae deletion strains, locus YHR087W, strain rtc3, hits give low values
[9] = S. cerevisiae deletion strains, locus YJR043C, strain POL32, hits give low values
[10] = S. cerevisiae deletion strains, locus YJR075W, strain HOC1, hits give low values
[11] = S. cerevisiae deletion strains, locus YLR039C, strain RIC1, hits give low values
[12] = S. cerevisiae deletion strains, locus YLR058C, strain SHM2 (second series), hits give low values
[13] = S. cerevisiae deletion strains, locus YLR085C, strain ARP6, hits give low values
[14] = S. cerevisiae deletion strains, locus YLR262C, strain YPT6, hits give low values
[15] = S. cerevisiae deletion strains, locus YML094W, strain GIM5, hits give low values
[16] = S. cerevisiae deletion strains, locus YMR219W, strain ESC1, hits give low values
[17] = S. cerevisiae deletion strains, locus YMR263W, strain SAP30, hits give low values
[18] = S. cerevisiae deletion strains, locus YNL153C, strain GIM3, hits give low values
[19] = S. cerevisiae deletion strains, locus YNL298W, strain CLA4 (second series), hits give low values
[20] = S. cerevisiae deletion strains, locus YNL322C, strain KRE1, hits give low values
[21] = S. cerevisiae deletion strains, locus YNR030W, strain Alg12, hits give low values
[22] = S. cerevisiae deletion strains, locus YPL055C, strain LGE1, hits give low values
[23] = S. cerevisiae deletion strains, locus YPL241C, strain CIN2, hits give low values
[24] = S. cerevisiae deletion strains, locus YPR135W, strain CTF4, hits give low values
[25] = S. cerevisiae deletion strains, locus YGR229C, strain SMI1, hits give low values
[26] = S. cerevisiae deletion strains, locus YMR307W, strain GAS1, hits give low values
[27] = S. cerevisiae deletion strains, locus YNL128W, strain TEP1, hits give low values

Measured: normalized growth

Cc1cc(C)c(NC(=S)NCCCN2CCOCC2)c(C)c1
inactive: [1] 1 | [2] 1.01 | [3] 0.992 | [4] 0.901 | [5] 1.01 | [6] 1.02 | [7] 1.07 | [8] 1.01 | S. cerevisiae deletion strains, locus YJL187C, strain SWE1, hits give low values 1.01 | [9] 0.986 | [10] 0.999 | [11] 1.03 | [12] 1.01 | [13] 1.05 | [14] 1.02 | [15] 1 | [16] 1 | [17] 1.03 | [18] 0.992 | [19] 1.04 | [20] 1.01 | [21] 1.02 | [22] 0.912 | [23] 0.995 | [24] 1.01

O=C(CCN1CCCCC1)c1ccc(-c2ccccc2)cc1
active: S. cerevisiae deletion strains, locus YGR092W, strain DBF2, hits give low values 0.193 | [7] 0.567 | S. cerevisiae deletion strains, locus YHR205W, strain SCH9, hits give low values 0.471 | S. cerevisiae deletion strains, locus YKL048C, strain ELM1, hits give low values 0.699 | S. cerevisiae deletion strains, locus YKL101W, strain HSL1, hits give low values 0.454 | S. cerevisiae deletion strains, locus YLR113W, strain HOG1, hits give low values 0.642 | S. cerevisiae deletion strains, locus YNL307C, strain MCK1 (second series), hits give low values 0.246 | S. cerevisiae deletion strains, locus YPL256C, strain CLN2, hits give low values 0.684
inactive: S. cerevisiae deletion strains, locus YAR019C, strain CDC15, hits give low values 0.97 | S. cerevisiae deletion strains, locus YBL105C, strain PKC1, hits give low values 0.975 | S. cerevisiae deletion strains, locus YBR135W, strain CKS1, hits give low values 0.984 | S. cerevisiae deletion strains, locus YBR136W, strain MEC1, hits give low values 0.981 | S. cerevisiae deletion strains, locus YBR160W, strain CDC28, hits give low values 0.987 | S. cerevisiae deletion strains, locus YDL017W, strain CDC7, hits give low values 0.982 | S. cerevisiae deletion strains, locus YDL028C, strain MPS1, hits give low values 0.984 | S. cerevisiae deletion strains, locus YDL108W, strain KIN28, hits give low values 0.979 | S. cerevisiae deletion strains, locus YDL132W, strain cdc53, hits give low values 0.977 | S. cerevisiae deletion strains, locus YDL214C, strain PRR2, hits give low values 0.909 | S. cerevisiae deletion strains, locus YDR052C, strain DBF4, hits give low values 0.977 | S. cerevisiae deletion strains, locus YDR054C, strain cdc34, hits give low values 0.966 | S. cerevisiae deletion strains, locus YDR226W, strain ADK1, hits give low values 0.983 | S. cerevisiae deletion strains, locus YDR477W, strain SNF1, hits give low values 0.785 | S. cerevisiae deletion strains, locus YER123W, strain YCK3, hits give low values 0.892 | S. cerevisiae deletion strains, locus YER133W, strain GLC7, hits give low values 0.961 | S. cerevisiae deletion strains, locus YFL009W, strain cdc4, hits give low values 0.98 | S. cerevisiae deletion strains, locus YFL029C, strain CAK1, hits give low values 0.978 | S. cerevisiae deletion strains, locus YFR003C, strain YPI1, hits give low values 0.979 | S. cerevisiae deletion strains, locus YFR019W, strain FAB1, hits give low values 0.961 | S. cerevisiae deletion strains, locus YFR028C, strain CDC14, hits give low values 0.976 | S. cerevisiae deletion strains, locus YGR040W, strain KSS1, hits give low values 0.839 | S. cerevisiae deletion strains, locus YGR052W, strain FMP48, hits give low values 0.625 | S. cerevisiae deletion strains, locus YHR079C, strain IRE1, hits give low values 0.691 | S. cerevisiae deletion strains, locus YHR082C, strain KSP1, hits give low values 0.811 | S. cerevisiae deletion strains, locus YIL147C, strain SLN1, hits give low values 0.977 | S. cerevisiae deletion strains, locus YJL095W, strain BCK1, hits give low values 0.689 | S. cerevisiae deletion strains, locus YJL128C, strain PBS2, hits give low values 0.866 | S. cerevisiae deletion strains, locus YJL157C, strain FAR1, hits give low values 0.925 | S. cerevisiae deletion strains, locus YJR016C, strain ILV3, hits give low values 0.98 | S. cerevisiae deletion strains, locus YJR066W, strain TOR1 (second series), hits give low values 0.898 | S. cerevisiae deletion strains, locus YJR066W, strain TOR1, hits give low values 0.733 | S. cerevisiae deletion strains, locus YKL067W, strain YNK1, hits give low values 0.93 | S. cerevisiae deletion strains, locus YKL193C, strain SDS22, hits give low values 0.976 | S. cerevisiae deletion strains, locus YLR133W, strain CKI1, hits give low values 0.908 | S. cerevisiae deletion strains, locus YLR403W, strain SFP1, hits give low values 0.755 | S. cerevisiae deletion strains, locus YML070W, strain DAK1, hits give low values 0.909 | S. cerevisiae deletion strains, locus YMR001C, strain CDC5, hits give low values 0.972 | S. cerevisiae deletion strains, locus YMR205C, strain PFK2 (second series), hits give low values 0.941 | S. cerevisiae deletion strains, locus YMR277W, strain FCP1, hits give low values 0.974 | S. cerevisiae deletion strains, locus YNL006W, strain LST8, hits give low values 0.983 | S. cerevisiae deletion strains, locus YNL020C, strain ARK1, hits give low values 0.822 | S. cerevisiae deletion strains, locus YNL161W, strain CBK1, hits give low values 0.991 | S. cerevisiae deletion strains, locus YNL207W, strain RIO2, hits give low values 0.971 | S. cerevisiae deletion strains, locus YNL222W, strain SSU72, hits give low values 0.977 | S. cerevisiae deletion strains, locus YOL078W, strain AVO1, hits give low values 0.98 | S. cerevisiae deletion strains, locus YOL136C, strain PFK27, hits give low values 0.896 | S. cerevisiae deletion strains, locus YOR061W, strain CKA2, hits give low values 0.805 | S. cerevisiae deletion strains, locus YOR119C, strain RIO1, hits give low values 0.757 | S. cerevisiae deletion strains, locus YOR231W, strain MKK1, hits give low values 0.782 | S. cerevisiae deletion strains, locus YOR329C, strain SCD5, hits give low values 0.976 | S. cerevisiae deletion strains, locus YPL031C, strain PHO85, hits give low values 0.79 | S. cerevisiae deletion strains, locus YPL153C, strain RAD53, hits give low values 0.872 | S. cerevisiae deletion strains, locus YPL204W, strain HRR25, hits give low values 0.889 | S. cerevisiae deletion strains, locus YPL209C, strain IPL1, hits give low values 0.981 | S. cerevisiae deletion strains, locus YPR025C, strain CCL1, hits give low values 0.982 | S. cerevisiae deletion strains, locus YPR106W, strain ISR1, hits give low values 0.989 | S. cerevisiae deletion strains, locus YPR111W, strain DBF20, hits give low values 0.97 | S. cerevisiae deletion strains, strain NNK1, hits give low values 0.966 | S. cerevisiae deletion strains, strain TSCII, hits give low values 0.97

O=C(OCCN1CCCCC1)c1c[nH]c2ccccc12
inactive: S. cerevisiae deletion strains, locus YAL040C, strain CLN3, hits give low values 1 | S. cerevisiae deletion strains, locus YCL061C, strain MRC1 (second series), hits give low values 1.01 | S. cerevisiae deletion strains, locus YDR363W, strain ESC2, hits give low values 0.997 | S. cerevisiae deletion strains, locus YER002W, strain NOP16, hits give low values 1.02 | [6] 1.02 | [25] 0.999 | [17] 0.999 | [26] 1.01 | [27] 1.01 | S. cerevisiae deletion strains, locus YNL175C, strain NOP13, hits give low values 1.01 | S. cerevisiae deletion strains, locus YNL197C, strain WHI3, hits give low values 1 | S. cerevisiae deletion strains, locus YNL224C, strain SQS1, hits give low values 0.994 | S. cerevisiae deletion strains, locus YOR083W, strain WHI5 (second series), hits give low values 1 | [22] 0.997

CCCCOc1cc(C(=O)O)ccc1OC
inactive: [1] 0.97 | [2] 0.984 | [3] 0.987 | [4] 0.988 | [5] 1.01 | [6] 0.971 | [25] 1 | [7] 0.999 | [8] 0.977 | [9] 0.985 | [10] 0.962 | [11] 1.02 | [12] 0.979 | [13] 1.01 | [14] 1.04 | [15] 1 | [16] 0.975 | [17] 0.977 | [26] 0.956 | [27] 1.02 | [18] 0.979 | [19] 1.03 | [20] 0.976 | [21] 0.999 | [22] 0.941 | [23] 1.01 | [24] 1.04 | S. cerevisiae strains, strain wild type, hits give low values 1.02
